Results filed as inconclusive are left out. Activity calls are given as the source filed them. Calls come from the whole dose curve.
These molecules were tested against Muscarinic acetylcholine receptor M1 (Homo sapiens) (UniProt P11229) (assay: Cholinergic receptor muscarinic 1 (CHRM1) small molecule antagonists, cell-based qHTS assay (AID 1963588; note: nearly all actives have a fitted effect of over 40% in size)). Details: CHRM1-CHO antagonist mode, calcium flux fluorescence; series mostly up to 61.5 µM; activity, negative = inhibition: at the top concentration.
Chain of Muscarinic acetylcholine receptor M1 (Homo sapiens) (P11229 whole entry, looked up): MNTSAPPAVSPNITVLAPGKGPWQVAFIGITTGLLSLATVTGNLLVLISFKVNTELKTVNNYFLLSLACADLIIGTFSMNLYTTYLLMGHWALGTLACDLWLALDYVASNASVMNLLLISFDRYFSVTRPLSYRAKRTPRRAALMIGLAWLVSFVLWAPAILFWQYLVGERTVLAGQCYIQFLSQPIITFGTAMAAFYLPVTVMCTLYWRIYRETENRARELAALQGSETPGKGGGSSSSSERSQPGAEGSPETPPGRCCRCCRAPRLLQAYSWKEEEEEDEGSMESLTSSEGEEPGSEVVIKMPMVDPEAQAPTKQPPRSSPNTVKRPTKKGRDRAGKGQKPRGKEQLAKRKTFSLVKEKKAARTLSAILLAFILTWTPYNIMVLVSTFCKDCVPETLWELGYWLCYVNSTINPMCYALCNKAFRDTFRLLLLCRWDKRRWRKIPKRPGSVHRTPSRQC
Excerpt: National Center for Advancing Translational Sciences [NCATS]
Division of Preclinical Innovation [DPI]
U.S. Environmental Protection Agency [EPA]
National Institutes of Environmental Health Sciences [NIEHS]
National Toxicology Program [NTP]
U.S. Food and Drug Administration [FDA]
The CHRM1 is a muscarinic receptor. This receptor plays a crucial role in learning and memory processes and has long been identified as a promising therapeutic target for the improvement of cognitive decline in Alzheimer's disease (AD). The CHRM1-CHO cell line stably expressing human muscarinic acetylcholine receptor M1 (CHRM1) can be used for screening agonists and antagonists of interactions between CHRM1 and its ligands. The CHRM1-CHO Calcium Flux Assay is a homogeneous fluorescence-based assay for detecting the intracellular calcium level using FDSS kinetic plate reader system.
Tox21 Assay Protocol Summary:
CHRM1-CHO cells were dispensed at 1000 cells/3uL/well in 1536-well black-clear bottom plates using a Multidrop Dispenser. After the assay plates were incubated at a 37 C/5% CO2 incubator for 18 h, 3 uL of Dye Loading Buffer was transferred to the assay plate by a Flying Reagent Dispenser. The assay plates were incubated at 37 C for 1h. For antagonist mode, 23 nL of compounds dissolved in DMSO, positive controls or DMSO only was transferred to the assay plate by a pin tool. After 5 min incubation at room temperature, 1.5 uL of acetylcholine at 50nM was added to each well. The fluorescence intensity in the plates was measured using FDSS 7000EX kinetic plate reader for 3 min at 1 sec intervals. Each test compound was measured at 15 concentrations in three independent runs.
In the case of Cc1cc(NS(=O)(=O)c2ccc(N)cc2)nc(C)n1, the “activity, negative = inhibition” value is reported as 12.3% [at 28.3 µM] (inactive). With Cc1ccnc2ccccc12 the “activity, negative = inhibition” value was 3.08% (inactive). With CCN(CC)CCSC(=O)C(c1ccccc1)c1ccccc1 the Potency was 10.3 nM (active). In the case of O=C(CCCl)NCc1ccccc1, the “activity, negative = inhibition” value is reported as -1.6% [at 28.3 µM] (inactive). For Clc1ccc2n[nH]nc2c1, the “activity, negative = inhibition” value was 4.14% (inactive). For CCOC(=O)C(=O)c1csc(NC=O)n1, the “activity, negative = inhibition” value was -12.9% [at 28.3 µM] (inactive). For CC(C)C[P+](C)(CC(C)C)CC(C)C, the “activity, negative = inhibition” value was -7.7% (inactive). In the case of Cc1ccccc1C(=O)O, the “activity, negative = inhibition” value is reported as -21.1% (inactive). With O=C(O)c1cccc(Cl)n1 the “activity, negative = inhibition” value was 5.56% (inactive). With CCc1nnc(NS(=O)(=O)c2ccc(N)cc2)s1 the “activity, negative = inhibition” value was 13.5% [at 28.3 µM] (inactive). For O=C(O)c1cccc(N(Cc2cccnc2)c2ccc(OC(F)F)c(OC(F)F)c2)c1, the “activity, negative = inhibition” value was -24.3% (inactive). For O[C@@H](CNC[C@H](O)[C@H]1CCc2cc(F)ccc2O1)[C@@H]1CCc2cc(F)ccc2O1, the “activity, negative = inhibition” value was -7.34% [at 28.3 µM] (inactive). With S=c1[nH][nH]c(=S)s1 the “activity, negative = inhibition” value was -3.77% (inactive). With COc1cc2c(cc1OC)C(=O)C(CC1CCN(Cc3ccccc3)CC1)C2 (stereo not given) the “activity, negative = inhibition” value was -10.9% [at 28.3 µM] (inactive). With CCCCCc1ccc(N)cc1 the “activity, negative = inhibition” value was -19.6% (inactive). CC(=O)N(CC(O)CN(C(C)=O)c1c(I)c(C(=O)NCC(O)CO)c(I)c(C(=O)NCC(O)CO)c1I)c1c(I)c(C(=O)NCC(O)CO)c(I)c(C(=O)NCC(O)CO)c1I (stereo not given) was tested, and the “activity, negative = inhibition” value was 29.3% [at 28.3 µM] (inactive). For CCOc1ccc2ccccc2c1C(=O)N[C@@H]1C(=O)N2[C@@H]1SC(C)(C)[C@@H]2C(=O)O, the “activity, negative = inhibition” value was 2.96% [at 28.3 µM] (inactive). CCCCNS(=O)(=O)c1ccc(C)cc1 was tested, and the “activity, negative = inhibition” value was -15.7% (inactive). With COc1cnc(NS(=O)(=O)c2ccc(N)cc2)nc1 the “activity, negative = inhibition” value was 15.8% [at 28.3 µM] (inactive). For O=C(O)Cc1sc(-c2ccccc2)nc1-c1ccc(Cl)cc1, the “activity, negative = inhibition” value was -12% [at 28.3 µM] (inactive). In the case of C=CCOc1nc(OCC=C)nc(OCC=C)n1, the “activity, negative = inhibition” value is reported as -25.3% (inactive). For COC(=O)CS, the “activity, negative = inhibition” value was 22.6% (inactive). In the case of COc1cccc(-c2ccc(/C=C\CN3CCCCCC3)cc2Cl)c1, the Potency is reported as 836 nM (active). In the case of COC(=O)C(C)O (stereo not given), the “activity, negative = inhibition” value is reported as -7.99% (inactive). In the case of CCCCN(CCCC)CCCOC(=O)c1ccc(N)cc1, the “activity, negative = inhibition” value is reported as -15.6% [at 28.3 µM] (inactive). In the case of O=C1c2ccccc2C(=O)C1(O)O, the “activity, negative = inhibition” value is reported as 8.44% (inactive). C=CC(=C)CC/C=C(\C)CCC=C(C)C was tested, and the activity, negative = inhibition was -6.65% [at 12.6 µM] (inactive). With CC(=O)Oc1cc2c(s1)CCN(C(C(=O)C1CC1)c1ccccc1F)C2 (stereo not given) the “activity, negative = inhibition” value was -9% [at 28.3 µM] (inactive). With CC(C)(C)c1cc(CCC(=O)NCCCCCCNC(=O)CCc2cc(C(C)(C)C)c(O)c(C(C)(C)C)c2)cc(C(C)(C)C)c1O the “activity, negative = inhibition” value was -10% (inactive). For CCCCCCOC(=O)CCCCC, the “activity, negative = inhibition” value was -9.04% (inactive). With CC(O)COC(C)(C)C (stereo not given) the “activity, negative = inhibition” value was -2.28% (inactive). In the case of SC1CCCCC1, the “activity, negative = inhibition” value is reported as 20.4% (inactive). CCOc1cc([N+](=O)[O-])c(OCC)cc1N1CCOCC1 was tested, and the “activity, negative = inhibition” value was 11.1% (inactive). For NCCS, the “activity, negative = inhibition” value was 0.878% [at 28.3 µM] (inactive). For CC(=O)O[C@@H]1CC2CCC1(C)C2(C)C (stereo not given in full), the “activity, negative = inhibition” value was 28.6% (inactive). CCCCN(CCCC)C(=O)N(CCCC)CCCC was tested, and the “activity, negative = inhibition” value was 7.54% (inactive). For CCCCCCCCCCCCCCC1CO1 (stereo not given), the “activity, negative = inhibition” value was 11% (inactive). CCCS(=O)c1ccc2nc(NC(=O)OC)[nH]c2c1 (stereo not given) was tested, and the “activity, negative = inhibition” value was -2.43% [at 28.3 µM] (inactive). CCCCCCCCCCCCC was tested, and the “activity, negative = inhibition” value was 5.66% (inactive). In the case of Cc1cc(=O)[nH]c(=O)[nH]1, the “activity, negative = inhibition” value is reported as 24.8% (inactive).

From PubChem BioAssay (Tox21)
% is set by controls: 0 for no effect and ±100 for the full control effect; potency is the fitted concentration of half-maximal effect.
